Measured values taken from PubChem BioAssay (EPA / NIEHS).
Inconclusive results are not listed. The source made the active and inactive calls. How the source made its calls: active means hit-call score of the fitted dose curve at least 0.9, where 1 is the maximum; inconclusive means response in the unintended direction; inactive means score below 0.9.

Each compound was assayed against Retinoic acid receptor RXR-alpha (Homo sapiens) (UniProt P19793) (assay: ATG_RXRa_TRANS: Attagene TRANS-FACTORIAL HepG2 Assay for human Retinoid X Receptor alpha (RXRa) (AID 2283012)).
Retinoic acid receptor RXR-alpha (Homo sapiens), sequence (P19793 whole entry, looked up, the tested form may be a part): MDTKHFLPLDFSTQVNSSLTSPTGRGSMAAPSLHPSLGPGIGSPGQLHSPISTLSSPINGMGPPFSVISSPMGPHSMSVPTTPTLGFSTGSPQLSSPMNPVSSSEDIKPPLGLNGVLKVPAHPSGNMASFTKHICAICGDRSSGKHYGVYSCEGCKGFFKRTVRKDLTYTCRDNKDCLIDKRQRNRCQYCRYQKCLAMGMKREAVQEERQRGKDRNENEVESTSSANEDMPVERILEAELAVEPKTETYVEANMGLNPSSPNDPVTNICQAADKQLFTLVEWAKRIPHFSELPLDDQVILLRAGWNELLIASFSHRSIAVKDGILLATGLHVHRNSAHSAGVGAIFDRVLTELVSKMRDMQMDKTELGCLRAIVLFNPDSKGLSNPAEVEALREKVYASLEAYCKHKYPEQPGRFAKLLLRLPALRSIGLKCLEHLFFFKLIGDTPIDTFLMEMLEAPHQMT
How it was run: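 HepG2 cells transiently transfected with GAL4-UAS reporter units and chimeric RXRa-Gal4 protein, treated 24 h. Reporter mRNA measured by RT-PCR, fluorescent labelling, HpaI digestion and capillary electrophoresis. Induction fitted against DMSO.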

outcome, inactive:
CN(C)c1ccncc1
COC(C)(C)CC(C)=O
CCCCCCCCSCCO
O=C(Nc1ccc2c(O)c(N=Nc3ccc(N=Nc4ccc(S(=O)(=O)O)cc4)cc3)c(S(=O)(=O)O)cc2c1)c1ccccc1
CCC(=O)O[C@@H]1C[C@H]2CC[C@]1(C)C2(C)C
CCc1ncc(C)[nH]1
COCCc1ccc(OCC(O)CNC(C)C)cc1 (stereo not drawn)
O=C(Nc1ccc([N+](=O)[O-])cc1)Nc1ccc([N+](=O)[O-])cc1 (tested in a mixture with another compound)
O=C1OC[C@H](Cc2cccc(O)c2)[C@H]1Cc1cccc(O)c1
O=C1c2ccccc2C(=O)c2c(O)ccc(O)c21
N#Cc1cscn1
CCCCCCOCCOCCO
CC(C)C[C@H](NC(=O)OCC1c2ccccc2-c2ccccc21)C(=O)O
CC1=C(Br)C(=O)C(Br)=C/C1=C(/c1ccccc1S(=O)(=O)O)c1cc(Br)c(O)c(Br)c1C
CCCCCCCCc1ccc(S(=O)(=O)O)cc1
CCc1cc(Cc2cc(CC)cc(C(C)(C)C)c2O)c(O)c(C(C)(C)C)c1
Cc1ccc(-c2ccccc2)cc1
CCCCC(CC)(CO)CO
CCOc1ccccc1O
C=CC(=O)OCCCC
Cc1c(OCC(F)(F)F)ccnc1CS(=O)c1nc2ccccc2[nH]1 (stereo not drawn)
CC/C=C\CC/C=C/CO
Nc1ccccc1[N+](=O)[O-]
Nc1ccc(NCCO)c([N+](=O)[O-])c1
COC(C)(C)CCCC(C)CC=O (stereo not drawn)
CCCCCCC(=O)c1ccccc1
CCOC(=O)C(C#N)=C(c1ccccc1)c1ccccc1
CC(=O)NCCO
Cc1cc(C)nc(NS(=O)(=O)c2ccc(N)cc2)n1
O=c1[nH]c(=O)c2cn[nH]c2[nH]1
CCCCCCOC(=O)CCC
CC(C)(C)c1ccc(C(=O)O)cc1
C1=CC2C3C=CC(C3)C2C1 (stereo not drawn)
CN(C)CCOc1ccc(/C(=C(/CCCl)c2ccccc2)c2ccccc2)cc1
COc1cc(CCC(C)=O)ccc1O
CC1(C)C(=O)N(Cl)C(=O)N1Br
CC=Cc1ccc(OC)c(OC)c1
CC[N+](C)(CC)CC
